# According to PubChem BioAssay (EPA / NIEHS):
# Records with an inconclusive call do not appear. Calls of active or inactive are those of the source. How the source made its calls: active means hit-call score of the fitted dose curve at least 0.9, where 1 is the maximum; inconclusive means response in the unintended direction; inactive means score below 0.9.
# Test: Tanguay_ZF_120hpf_YSE_legacy: (Legacy) Oregon State University Tanguay Lab 120 Hour Post-fertilization zebrafish Assay for Yolk Sac Edema (AID 2283634);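 on AC50: actives raise the incidence of yolk sac edema above the DMSO baseline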
# Method: Tanguay_ZF_120hpf_legacy is a whole embryo, multiplexed endpoint assay using zebrafish larvae exposed for 120 hours post fertilization on a 96-well plate.Tanguay_ZF_120hpf_YSE_legacy is one of one assay component(s) measured or calculated from the Tanguay_ZF_120hpf_legacy assay. It is designed to make measurements of zebrafish development as detected with brightfield microscopy of developing zebrafish embryos.Data from the assay component Tanguay_ZF_120hpf_YSE_legacy was analyzed into 1 assay endpoints. This assay endpoint, Tanguay_ZF_120hpf_YSE_legacy, was analyzed in the positive analysis fitting direction relative to DMSO as the negative control and baseline of activity. Using a type of morphology reporter, gain-of-signal activity can be used to understand changes in developmentals as they relate to the whole embryo. To generalize the intended target to other relatable targets, this assay endpoint is annotated to the zebrafish development intended target family, where the subfamily is extra-embryonic membrane development.
# Zebrafish husbandry: Tropical 5D wild-type adult zebrafish were housed in at an approximate density of 1000 per 100 gallon tank at the Sinnhuber Aquatic Research Laboratory, Oregon State University, Corvallis, OR. Each tank was kept at standard laboratory conditions of 28C on a 14-h light/10-h dark photoperiod in fish water consisting of reverse osmosis water supplemented with a commercially available salt (Instant Ocean). Spawning funnels were placed into the tanks the night prior, and embryos were collected and staged. To increase bioavailability, the chorion was enzymatically removed using pronase (63.6mg/ml, >/= 3.5U/mg, Sigma-Aldrich: P5147) at 4 hours post fertilization (hpf) using a custom automated dechorionator.Chemical exposures: Six hpf dechorionated embryos were placed 1 embryo per well in a 96-well plate prefilled with 90 ul of EM using automated embryo placement systems (AEPS). Ten microliters of each row of dilution plate 2 was added to 2 exposure plates. The final DMSO concentration used was 0.64% (vol/vol). Thirty-two embryos were also exposed to 5uM trimethyltin chloride (positive control). Plates were sealed to prevent evaporation and foil covered to reduce light exposure and kept in a 28C incubator. Embryos were statically exposed until 120 hpf. At 24 hpf, embryos were assessed for photomotor response using a custom photomotor response analysis tool (PRAT) and for developmental toxicity endpoints (MO24: mortality at 24 hpf, DP: developmental progression, SM: spontaneous movement, and NC: notochord distortion). At 120 hpf, locomotor activity was measured using Viewpoint Zebralab and assessed for 18 endpoints. Zebrafish acquisition and analysis program (ZAAP), a custom program designed to inventory, acquire, and manage zebrafish data, was used to collect developmental endpoints as either present or absent (i.e., binary responses were recorded). If mortality occurred for an embryo (at either 24 or 120 hpf), the non-mortality endpoints were not measured.
SMILES,outcome,AC50
O=C(NS(=O)(=O)/C=C/c1ccccc1)c1ccc(F)cc1Cl,inactive,–
CC(C)(O)c1coc(S(=O)(=O)NC(=O)Nc2c3c(cc4c2CCC4)CCC3)c1,inactive,–
CCCCCCCCCCCCc1ccccc1,inactive,–
O=C1CCCCCN1,inactive,–
CCNc1ccccc1,inactive,–
O=c1[nH]c2ccc(S(=O)CCN3CCC(Cc4ccc(F)cc4)CC3)cc2o1 (stereo not given),inactive,–
C=CC(=C)CCC=C(C)C,inactive,–
CCCCC(CC)COC(=O)c1ccc(C(=O)OCC(CC)CCCC)cc1 (stereo not given),inactive,–
Cc1c(-c2cccnc2)c2ccccc2n1CCCCC(=O)O,–,51.2 µM (active)
CC(C)c1cccc(C(C)C)c1N1C(=O)c2ccc(O)cc2C1=O,inactive,–
COc1ccc2sc(C(=O)Nc3nnn[nH]3)c(OC(C)C)c2c1,inactive,–
CC/C(=C\C(=N/O)C(N)=O)C(C)[N+](=O)[O-] (stereo not given),inactive,–
Cc1ccc(S(=O)(=O)O)cc1C,inactive,–
CN(C)c1ccc(Cc2ccc(N(C)C)cc2)cc1,inactive,–
O=c1n(CC2CO2)c(=O)n(CC2CO2)c(=O)n1CC1CO1 (stereo not given),inactive,–
Cc1ccc(C)c(O)c1,inactive,–
CCCC(=O)OCC,inactive,–
CCc1cc(SCc2sc(-c3ccc(C(F)(F)F)cc3)nc2CN2CCN(c3ccc(OC)cc3)CC2)ccc1OCC(=O)O,inactive,–
CC(C)=CCC/C(C)=C/CO,inactive,–
COc1cccc(-c2ccc(/C=C\CN3CCCCCC3)cc2Cl)c1,inactive,–

SMILES,outcome,AC50
O=C(OC[C@H]1O[C@@H](OC(=O)c2cc(O)c(O)c(OC(=O)c3cc(O)c(O)c(O)c3)c2)[C@H](OC(=O)c2cc(O)c(O)c(OC(=O)c3cc(O)c(O)c(O)c3)c2)[C@@H](OC(=O)c2cc(O)c(O)c(OC(=O)c3cc(O)c(O)c(O)c3)c2)[C@@H]1OC(=O)c1cc(O)c(O)c(OC(=O)c2cc(O)c(O)c(O)c2)c1)c1cc(O)c(O)c(OC(=O)c2cc(O)c(O)c(O)c2)c1,inactive,–
NC(=O)NO,inactive,–
Cc1ccc(O)cc1,inactive,–
O=C(CCCCCCCCc1cccnc1)N1CCC(C=C(c2ccccc2)c2ccccc2)CC1,inactive,–
CC[C@H]1CC[C@H](NCc2cc3c(cc2OC)[C@H]2C[C@H]2C(=O)N3C)[C@H](c2ccccc2)N1,inactive,–
Cn1cnc([N+](=O)[O-])c1Sc1ncnc2nc[nH]c12,inactive,–
CC(C)=CCCC(C)=CC=O,inactive,–
O=C(O)c1cccc(N(Cc2cccnc2)c2ccc(OC(F)F)c(OC(F)F)c2)c1,inactive,–
CCCCCCc1ccc(O)cc1O,inactive,–
CCCCC(CC)COC(=O)CCCCCCCCC(=O)OCC(CC)CCCC (stereo not given),inactive,–
CCOC(=O)COc1ccc2c(c1)CC(NCC(O)c1cccc(Cl)c1)CC2 (stereo not given),inactive,–
O=C1CCC(N2C(=O)c3ccccc3C2=O)C(=O)N1 (stereo not given),inactive,–
C=CCCCCCCCCC(=O)O,inactive,–
CCCCCCCCCCCCCCCO,inactive,–
C[C@](N)(Cc1ccc(O)c(O)c1)C(=O)O,inactive,–
Nc1ccc(Nc2ccccc2)cc1,–,27.5 µM (active)
O=C(O)CC(O)C(=O)O (stereo not given),inactive,–
COCCOCCOCCOC,inactive,–
O=P(OC(CCl)CCl)(OC(CCl)CCl)OC(CCl)CCl,–,25.4 µM (active)
O=C(O)c1cccc(Oc2ccccc2)c1,inactive,–
